Assay results reported in PubChem BioAssay (NCATS).
Results filed as inconclusive are left out. Values without a mark were called inactive. Calls follow the shape of the full dose curve.

Test: qHTS for inhibitors of Rabies Virus screened against the NCATS CANVASS Library (AID 1347402); also: 0% is about no effect
Conditions: Rabies virus infection cell assay; series mostly up to 45.9 µM; activity change, negative = inhibition: at the top concentration

| SMILES | activity change, negative = inhibition |
| --- | --- |
| O=C(O)c1cc(O)c(O)c(O)c1 | -20.3% |
| CN1CCC[C@@H]1c1cccnc1 | -2.88% |
| C[C@@H]1O[C@@H](OC[C@H]2O[C@@H](Oc3c(-c4ccc(O)c(O)c4)oc4cc(O)cc(O)c4c3=O)[C@H](O)[C@@H](O)[C@@H]2O)[C@H](O)[C@H](O)[C@H]1O | 1.59% [at 15.3 µM] |
| COC(=O)[C@@H]1[C@H]2C[C@H]3c4[nH]c5ccccc5c4CCN3C[C@@H]2CC[C@@H]1O | -1.31% |
| COc1ccc2[nH]cc(CCNC(C)=O)c2c1 | -18.4% |
